Source: PubChem
A selection: hits, their analogues and other compounds. The true share with any hit is near 6.2%.
ATXN viability = Viability Counterscreen for Primary qHTS for Inhibitors of ATXN expression | S2 cells (HEK-293 line with an ATXN2-luciferase reporter) viability, CellTiter-Fluor protease fluorescence, 24 h | Potency, µM (titrated, usually from 56.7 µM), hits mostly cytotoxic | actives 0.49% (n = 400,000) | AID 651635, 2014; note: nearly all actives have a fitted effect of over 40% in size
KB-3-1 tox = qHTS assay for MDR1-selective chemotherapeutics: Primary screen using the parental adenocarcinoma cell KB-3-1; KB-3-1 viability, CellTiter-Glo ATP luminescence, 72 h; Potency, µM (top dose mostly 46.1 µM), actives largely listed as cytotoxic; actives 1.4% (n = 400,000); AID 1347075, 2019; note: % is set by controls: 0 for no effect and ±100 for the full control effect; nearly all actives have a fitted effect of over 60% in size
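Cytotoxicity in the drug-sensitive parental line KB-3-1 was scored as loss of CellTiter-Glo luminescence following 72 h incubation with compound. Values come from curve fitting of normalized concentration-response data.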
ATXN2 expr inh = Primary qHTS for Inhibitors of ATXN expression. HEK-293 ATXN2-luciferase reporter, luminescence, 24 h. Potency, µM (highest dose often 57 µM), inactives show at the highest dose activity change, negative = inhibition, usual class: inhibitors. actives 0.72% (n = 360,000); note: % is set by controls: 0 for no effect and ±100 for the full control effect; nearly all actives have a fitted effect of over 55% in size
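qHTS (up to 57 uM final) was run with 24 h compound exposure of reporter cells at 37 °C. Each well was multiplexed: SteadyGlo luminescence measured ATXN2-luciferase expression after a fluorogenic Gly-Phe-AFC viability readout (25 uM final).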
HT1080 IDH1KD tx = qHTS for induction of synthetic lethality in tumor cells producing 2HG: qHTS for the HT-1080-IDH1KD cell line. HT-1080 IDH1 knockdown viability, ATP luminescence, 48 h. Potency, µM (doses to about 46.1 µM), for the others: top-dose activity, negative = toxicity, most hits filed as cytotoxic. actives 2% (n = 360,000);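 note: 0% = DMSO wells and -100% = cell-free medium wells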
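Viability of IDH1-knockdown HT-1080 fibrosarcoma cells was assessed by CellTiter-Glo after 48 h at 37 °C with titrated compound; concentration-effect curves were classified by fit quality and response size.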
HT1080-NT tox = qHTS for induction of synthetic lethality in tumor cells producing 2HG: qHTS for the HT-1080-NT fibrosarcoma cell line; HT-1080-NT fibrosarcoma viability, CellTiter-Glo ATP luminescence, 48 h; Potency, µM (highest dose often 46.1 µM), for inactives: top-dose activity, negative = less viability, hits mostly cytotoxic; actives 1.6% (n = 360,000);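 note: NT is the 2HG producing partner of a matched IDH1 knockdown line; 0% = DMSO-treated cells and -100% = media-only wells without cells; nearly all actives have a fitted effect of over 55% in size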
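Viability by CellTiter-Glo luminescence after 48 h compound exposure at 37C of HT-1080-NT cells (750/well, RPMI, 5% FBS). % activity scaled between DMSO wells and medium-only wells, then curve-fitted and categorized by curve class.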
KB-V1 MDR tox = qHTS assay for MDR1-selective chemotherapeutics: Primary screen using the drug-selected MDR subline cells KB-V1; KB-V1 MDR cells viability, CellTiter-Glo, 72 h; Potency, µM (highest dose often 46.1 µM), usual class: cytotoxic; actives 3.4% (n = 400,000); AID 1347076, 2019; note: % is set by controls: 0 for no effect and ±100 for the full control effect; nearly all actives have a fitted effect of over 60% in size
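Following 72 h at 37 degrees C with compound, KB-V1 cell viability was read by CellTiter-Glo luminescence, medium being phenol-red-free DMEM plus 10% FBS; concentration-response parameters came from normalized, curve-fitted qHTS data.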
Numbers without * were called inactive; i = inactive; ? = inconclusive; / = no result given; [ ] = dose if it differs, or a comment. Calls come from the whole dose curve; as a rule, active = well fitted curve in the direction sought with a large enough effect; inconclusive = small, poorly fitted or top-dose-only effect, or another doubt; inactive = no such curve, though single readings can be large; an effect the other way counts as inactive or inconclusive. Potency is the fitted concentration of half-maximal effect.

SMILES | ATXN viability | KB-3-1 tox | ATXN2 expr inh | HT1080 IDH1KD tx | HT1080-NT tox | KB-V1 MDR tox
CCn1cc(S(=O)(=O)c2ccc(C)cc2C)c(=O)c2cc(F)c(N3CCCC3)cc21 | / | i | / | / | / | i
COc1ccc(OCCNC2CCCC2)cc1 | ? | i | / | 0% | 3% | i
COc1ccc(OCCNc2cc(N3CCCCC3)ccc2[N+](=O)[O-])cc1 | ? | i | -9% | -3% | -12% | i
COc1ccc(F)cc1S(=O)(=O)n1cnc2ccccc21 | i | i | 1% | -7% | -7% | i
Cc1nc2cc(NC(=O)[C@@H]3C[C@@H](Sc4ccccn4)CN3C3CCCCCC3)ccc2s1 | i | / | / | / | / | /
O=C1CCCC2=C1C(c1ccc(OS(=O)(=O)c3ccc(Cl)cc3)cc1)C1=C(CCCC1=O)O2 | i | ? | ? | 12% | 6% | 4.6µM*
CC12CCC(C3NC(=S)NN=C31)C2(C)C (centres undefined) | i | i | 0% | 8% | 9% | i
CCOC(=O)c1cccc(NC(=O)COc2ccc([N+](=O)[O-])cc2)c1 | i | i | -9% | 5% | 5% | 23µM*
Cc1cc(C)n2nc(SCc3nnc(-c4ccccc4Br)o3)nc2n1 | i | i | -3% | 4% | 0% | 13µM*
CNc1oc(-c2ccc(OCc3ccccc3)cc2)nc1C#N | i | i | 13% | -12% | -4% | 23µM*
CCN1C(=O)c2cccc3c(Cl)ccc(c23)C1=O | / | i | -28% | 22% | 22% | i
Brc1ccc(C=C2C=c3ccccc3=C2)cc1 | / | i | / | / | / | i
COc1cc2nc(N3CCCN(C)CC3)nc(NC3CCCCC3)c2cc1OC | / | / | / | ? | 18µM* | /
Cc1ccc2nc(C3CCCN3Cc3nc(CCC(C)C)no3)[nH]c2c1 (centres undefined) | i | i | -6% | -11% | -12% | 6.5µM*
CCOc1ccc2[nH]c(=O)c(CN(CCc3ccccc3)C(=O)N3CCOCC3)cc2c1 | i | i | -6% | -1% | 8% | 15µM*
CN1CCN(C2=Cc3cc(Cl)ccc3Sc3cc(F)ccc32)CC1 | ? | ? | ? | ? | ? | 18µM*
CC(C)C(c1nnnn1C1CCCC1)N1c2ccccc2CC1C (centres undefined) | i | i | -6% | -27% | -26% | 15µM*
Cc1ccc(NC(=S)NN(C)c2cc(C)nc(C)n2)cc1 | ? | i | 6% | 8% | 9% | 18µM*
CC1Sc2n(c3ccccc3[n+]2C)N=C1c1ccccc1 (centres undefined) | i | 7.3µM* | -21% | 7.3µM* | -23% | i
CCCC(NS(=O)(=O)c1ccc(-c2ccc(=O)[nH]n2)s1)c1cccs1 (centres undefined) | i | i | 22% | 8% | -29% | i
Cc1ccc2nc(SCC(=O)Nc3ccc(C(N)=O)cc3)[nH]c2c1 | / | i | 1% | 17% | 25% | i
CCOc1ccccc1N1CCN(Cc2ccc(OC)c(OC)c2)CC1 | i | i | -7% | -13% | -11% | 16µM*
CCCN(Cc1cccs1)C(=O)Nc1cc(C)ccc1OC | / | i | / | / | / | i
O=C(COC(=O)c1ccccc1C(=O)c1ccc(Cl)c([N+](=O)[O-])c1)NC1CC1 | 28µM* | 8.2µM* | ? | 4.6µM* | 6.5µM* | i
CC(=O)Nc1cccc(-c2ccnc3c2CC(C(=O)Nc2ccc4c(c2)OCO4)O3)c1 (centres undefined) | ? | 5.2µM* | -19% | 2.3µM* | ? | i
SMILES | ATXN viability | KB-3-1 tox | ATXN2 expr inh | HT1080 IDH1KD tx | HT1080-NT tox | KB-V1 MDR tox
CN(CC(=O)Nc1ccc(S(=O)(=O)N2CCCC2)cc1)Cc1c(F)cccc1Cl | i | ? | ? | 1% | -9% | 7.3µM*
C=CCn1c(SCc2ccc(C#N)cc2)nnc1-c1cccc(OC)c1 | i | i | -3% | -6% | -8% | i
O=c1cc(Nc2ccc3c(c2)OCO3)[nH]c(=O)n1-c1ccc(Br)cc1 | i | i | -29% | 35µM* | ? | ?
CCOC(=O)C1=C[C@@H](C(C)(C)C)N(S(=O)(=O)c2ccc(C)cc2)[C@H]1c1ccccc1Cl | ? | i | -16% | ? | -15% | ?
CCOc1cccc(C(=O)NC(=S)Nc2cccnc2)c1 | i | i | 48% | 17% | 4% | ?
CCn1c(C)nc2cc(C(=O)NNC(=O)[C@@H](NC(=O)c3cc(OC)cc(OC)c3)C(C)C)ccc21 | i | i | 1% | -1% | -4% | i
Clc1ccc(-c2cc(C3CCNCC3)[nH]n2)cc1 | i | i | -35% | -2% | ? | i
Cc1ccc(C)n1-c1ccc(C(=O)NC2CCN(Cc3ccccc3)CC2)cc1 | i | ? | -31% | -11% | 0% | 2.3µM*
Cc1ncc2c(c1CNC(=O)CN1CCCC1)CCN(C(=O)c1ccc(F)cc1F)C2 | i | / | / | / | / | /
COc1cccc(CN2C(=O)C3(SCC(=O)N3c3ccc(C)c(Cl)c3)c3ccccc32)c1 (centres undefined) | i | 13µM* | 12% | / | / | 13µM*
COc1ccc(OCC(=O)N2CCN(c3nnc(-c4ccc(C)cc4)c4ccccc34)CC2)cc1 | ? | ? | ? | ? | ? | 5.2µM*
CCn1ncc(C2=NOC(C(=O)Nc3cnn(C45CC6CC(CC(C6)C4)C5)c3)C2)c1C (centres undefined) | ? | ? | 28µM* | ? | ? | 3.3µM*
CCC(Sc1nncn2c1cc1occc12)C(=O)Nc1ccc(C)c(Cl)c1 (centres undefined) | / | i | / | / | / | i
Cc1cc(=O)oc2cc(OCC3CC(c4ccccc4)=NO3)ccc12 (centres undefined) | i | 7.3µM* | 18% | ? | 11µM* | 8.2µM*
O=C(Nc1ccc(OC(F)(F)F)cc1)N1CCc2nc(NCc3cccc(Oc4ccccc4)c3)ncc2C1 | i | ? | 0% | 23µM* | ? | 13µM*
